Experimental findings from PubChem BioAssay (NCATS) are described below.

“And” between values parts separate entries of the source, which are not always exact repeats. Identical values can stand only once. Records with an inconclusive call do not appear. The source made the active and inactive calls. Unless noted, the call rests on the fitted dose curve; in most records, active means well fitted curve in the direction sought with a large enough effect; inconclusive means small, poorly fitted or top-dose-only effect, or another doubt; inactive means no such curve, though single readings can be large; an effect the other way counts as inactive or inconclusive.

A short description of test [1]: Validation of Assay for Modulators of Lamin A Splicing (AID 1459; active means well fitted curve in the direction sought with a large enough effect in the signal ratio; the % refers to the signal ratio;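 further: cells exposed to compound for two days before reading; 0% is about no effect; ratio rise marks activators and ratio drop marks inhibitors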). An outline of the steps: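 Splicing correction read as GFP (500-530 nm) over DsRed2 (575-640 nm) object intensity after 48 h compound exposure of reporter HeLa S3 clones (600 cells/well, 2% FBS medium); ancitabine and cycloheximide titrations, 0.5% DMSO as vehicle.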
The nature of test [2]: qHTS Assay for Lipid Storage Modulators (AID 1519; calls by dose curve; on activity change, negative = inhibition: on the % scale 0 is the no-effect control and ±100 the full control effect). Conditions: Drosophila S3 cells, BODIPY lipid droplet/cell ratio, laser cytometry, cells loaded with oleic acid; for activity change, negative = inhibition: at 57.5 µM (top of the series). Summed up:
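Cells seeded at 5,000 per well were treated with compounds over a concentration series and loaded with oleic acid (400 uM, as added). Lipid droplet fluorescence (488 nm excitation, 500-530 nm channel) was read by laser-scanning cytometry and normalized to 20 uM Triacsin C.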
On the technique in general: Quantitative high-throughput screening tests each substance at several concentrations.

The nature of test [3]: Counterscreen for APE1 Inhibitors: Fluorescent Dye Displacement Validation Assay (AID 1707).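 Further: plate controls were ThO with dsDNA and no compound for no effect and ThO without dsDNA for full effect.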 Summed up:
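Endpoint fluorescence read at 480 nm excitation / 540 nm emission; DNA-binding compounds lower signal by displacing 250 nM Thiazole Orange from 50 nM dsDNA containing a tetrahydrofuran abasic site, Tris-HCl pH7.5 buffer with NaCl and MgCl2.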
Background: Counterscreens check selectivity or assay interference.

For test [4], the target named is Endonuclease 4 (Escherichia coli (strain K12)) (UniProt P0A6C1). Put plainly: Counterscreen for APE1 Inhibitors: qHTS Validation Assay for Inhibitors of Endonuclease IV (AID 1708). Further: potency means the concentration at half of the fitted maximal effect. On activity change, negative = inhibition: on the % scale 0 is the no-effect control and ±100 the full control effect. Summed up: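 Incision of a double-stranded 50 nM TAMRA/BHQ-2 abasic substrate was followed kinetically (525/598 nm, reads every 60 s) after 15 min enzyme–compound preincubation with 2 nM EndoIV in pH 7.5 Tris buffer with MgCl2, DTT and Tween-20; concentration-response format.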

A short description of test [5]: qHTS for differential inhibitors of proliferation of Plasmodium falciparum line 7G8 (AID 1815).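 Further: parasite growth measured after three days of incubation.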 Further: potency means the concentration at half of the fitted maximal effect.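 On activity change, negative = inhibition: plate controls were vehicle wells for no effect and reference inhibitor wells for full effect.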
Test [6] can be described thus: qHTS for differential inhibitors of proliferation of Plasmodium falciparum line GB4 (AID 1816).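 Further: parasite growth measured after 72 h incubation.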 Further: potency means the concentration at half of the fitted maximal effect.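 On activity change, negative = inhibition: 0% = vehicle DMSO and -100% = reference inhibitor.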 Conditions: Potency: Plasmodium falciparum GB4 proliferation inhibition.
The nature of test [7]: qHTS for differential inhibitors of proliferation of Plasmodium falciparum line 3D7 (AID 1876). Further: potency means the concentration at half of the fitted maximal effect.
For test [8], the target named is DNA repair nuclease/redox regulator APEX1 (Homo sapiens) (UniProt P27695). Put plainly: qHTS Validation Assay for Inhibitors of the Human Apurinic/apyrimidinic Endonuclease 1 (APE1) (AID 1705; further: potency means the concentration at half of the fitted maximal effect;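 on activity change, negative = inhibition: TAMRA fluorescence gain over two minutes as APE1 cuts a quenched THF abasic duplex; on the % scale 0 is the no-effect control and ±100 the full control effect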). Summed up:
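Activity read as rising fluorescence (598 nm emission, 525 nm excitation) from incision of a TAMRA/BHQ-2 duplex carrying a THF abasic site (50 nM). Compound and enzyme sat 15 min at RT before substrate start; signal change between first and third 60-s reads.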

Test [9] deals with Alpha-galactosidase A (Homo sapiens) (UniProt P06280). Nature of the test: Counterscreen for Glucocerebrosidase Inhibitors: qHTS Assay for Human alpha-Galactosidase at pH 4.5 (AID 992). Further: 0% is about no effect. Summed up: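 Fluorogenic 4-MU alpha-D-galactoside (80 uM) hydrolysis, 2 nM enzyme, pH 4.5 citrate buffer + 0.005% Tween-20; 20 min RT; NaOH/glycine pH 10 stop; Ex365/Em440. Compounds titrated 0.7 nM–77 uM; Hill-equation AC50.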

Test [10] concerns the target alpha-glucosidase (Oryza sativa, rice) (UniProt Q653V4). Put plainly: Counterscreen for Glucocerebrosidase Inhibitors: qHTS Assay for Rice alpha-Glucosidase at pH 5.0 (AID 997).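 Further: 0% = full activity with enzyme and -100% = basal without enzyme.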 Summed up:
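Endpoint fluorogenic assay at pH 5.0: compounds (0.7 nM to 77 uM) titrated against 4 nM rice enzyme and 400 uM 4-MU-alpha-glucoside for 20 min at room temperature; NaOH/glycine stop, read ex 365/em 440 nm, Hill-fitted AC50.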

The mark [11] stands for this setting: measured here: cell count channel max response.
Where [12] appears, read: measured here: lipid channel max response.

Alpha-galactosidase A (Homo sapiens), sequence (P06280 whole entry, looked up): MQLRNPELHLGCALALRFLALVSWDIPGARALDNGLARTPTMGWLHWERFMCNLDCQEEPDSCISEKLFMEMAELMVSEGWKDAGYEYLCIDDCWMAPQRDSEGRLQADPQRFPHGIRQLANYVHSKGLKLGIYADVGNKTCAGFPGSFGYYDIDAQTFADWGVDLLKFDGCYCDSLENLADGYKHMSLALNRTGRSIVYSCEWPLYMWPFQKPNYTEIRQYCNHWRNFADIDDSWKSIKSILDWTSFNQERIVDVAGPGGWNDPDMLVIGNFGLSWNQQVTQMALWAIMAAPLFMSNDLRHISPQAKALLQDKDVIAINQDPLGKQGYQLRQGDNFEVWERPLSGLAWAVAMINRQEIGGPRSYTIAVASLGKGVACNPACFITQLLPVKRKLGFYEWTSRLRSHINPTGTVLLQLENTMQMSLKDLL
DNA repair nuclease/redox regulator APEX1 (Homo sapiens), sequence (P27695 whole entry, looked up): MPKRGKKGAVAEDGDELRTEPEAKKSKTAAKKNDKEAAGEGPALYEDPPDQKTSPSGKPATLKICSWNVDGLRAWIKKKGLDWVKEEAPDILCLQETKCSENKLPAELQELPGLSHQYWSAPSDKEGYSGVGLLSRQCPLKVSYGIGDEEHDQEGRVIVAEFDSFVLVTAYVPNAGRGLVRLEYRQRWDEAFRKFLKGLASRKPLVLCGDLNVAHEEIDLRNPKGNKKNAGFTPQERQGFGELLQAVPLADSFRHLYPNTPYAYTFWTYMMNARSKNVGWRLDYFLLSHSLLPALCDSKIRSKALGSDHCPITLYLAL

For `O=C(O)[C@H]1NCCC[C@H]1C(=O)O`, the compound was called inactive in test [1]. For the same compound, in test [2], the activity change, negative = inhibition was -1.57% (inactive). Moreover, the max response in [2] (setting [11]) is -48.8%; in test [2] (setting [12]) it was -48.9%. The Potency result in [3], in test [4], in test [5], in test [6] and in test [7] was “inactive” each time.

For the compound `CCCCCCCCCC[Si](C)(C)CCC(=O)NC(Cc1ccc(C)cc1)c1ccccc1` (stereo not given), in test [1], the compound was called inactive. Also, the Potency entry in [8], in test [3] and in test [4] was “inactive” each time.

`N=C(N)SCCN`: the outcome in [9], in test [10] and in test [1] was inactive. The activity change, negative = inhibition in test [2] was 1.32% (inactive) and 3.68% (inactive). The max response is 9.1% and -2.48% in test [2] (setting [11]); 12% and 0.318% in test [2] (setting [12]). The Potency entry in test [3] and in test [4] was “inactive” each time.

In the case of `NCC(O)c1ccc(O)c(O)c1` (stereo not given), the call in test [1] was inactive. The Potency result in test [8] and in test [3] was “inactive” in each case.

For `CNc1cc(NS(=O)(=O)c2ccc(N)cc2)nc(NC)n1`, the outcome in test [9], in test [10] and in test [1] was inactive. Also, the activity change, negative = inhibition in test [2] is 0.422% (inactive). In addition, the max response in test [2] (setting [11]) is -14.7%; in test [2] (setting [12]), -14.3%. Also, the Potency entry in [3], in test [5], in test [6] and in [7] was “inactive” each time.

For the compound `NC1(C(=O)O)CCc2cc(C(=O)O)ccc21` (stereo not given), the outcome in [1] was inactive. Also, in [2], the activity change, negative = inhibition was -2.76% (inactive). Also, the max response is -17.6% in [2] (setting [11]) and -22% in test [2] (setting [12]). Also, the Potency entry in test [3], in test [5], in test [6] and in test [7] was “inactive” each time.

For the compound `CCC(=O)N1CCN(C(=O)c2ccccc2)CC1`, the call in test [9], in test [10] and in test [1] was inactive. Also, the activity change, negative = inhibition in test [2] was 0.685% (inactive). The max response in [2] (setting [11]) was -9.69%; in [2] (setting [12]), -7.51%. Further, the Potency result in test [8] and in test [3] was “inactive” throughout.

With `COC(=O)C1=C(C)NC(C)=C([N+](=O)[O-])C1c1ccccc1C(F)(F)F` (stereo not given), in test [1], the compound was called inactive. Also, the Potency result in test [8] and in test [3] was “inactive” each time.

For `O=C(O)Cc1ccc(O)c(O)c1`, the result in test [9], in test [10] and in [1] was inactive. Further, the activity change, negative = inhibition in test [2] was -0.0553% (inactive). Besides, the max response in test [2] (setting [11]) is -16.6%; in test [2] (setting [12]) it was -14.9%. In test [8], the Potency is 7.94 µM (active). In addition, the Potency result in test [3], in test [6] and in [7] was “inactive” in each case.

Regarding `O=c1onc2cnc3ccccc3n12`, the compound was classed as inactive in test [9], in test [10] and in test [1]. For the same compound, in [2], the activity change, negative = inhibition is 0.198% (inactive). Besides, the results for the max response in [2] (setting [11]) and in [2] (setting [12]) were 54.3% and 54.9%, respectively. Further, the Potency result in [3] and in test [4] was “inactive” in each case.

As for `CC(=O)NNC(=O)N1Cc2ccccc2Oc2ccc(Cl)cc21`, the outcome in [9], in [10] and in [1] was inactive. In addition, the activity change, negative = inhibition in test [2] is 3.63% (inactive) and -0.28% (inactive). In addition, the max response in test [2] (setting [11]) is -1.09% and 39.5%; in test [2] (setting [12]), 4.04% and 30.3%. For the same compound, the Potency result in test [3], in test [6] and in test [7] was “inactive” in each case.

Regarding `OCC1NCC(O)C(O)C1O` (stereo not given), the call in [1] was inactive. In addition, the Potency entry in test [8], in test [3], in test [4], in test [5], in test [6] and in [7] was “inactive” in each case.

Regarding `NC(N)=NC(N)=Nc1ccccc1`, the result in test [9], in [10] and in test [1] was inactive. Also, in [2], the activity change, negative = inhibition is -1.27% (inactive) and 5.81% (inactive). Also, the max response is 10.6% and 8.56% in test [2] (setting [11]); 10.2% and 16.5% in test [2] (setting [12]). For the same compound, the Potency result in [8], in [3] and in test [5] was “inactive” in each case.

Consider `CCCCCCCCCCCCCCC[C@H](O)[C@H](N)CO`, for which the compound was classed as inactive in [9], in test [10] and in [1]. Further, in test [2], the activity change, negative = inhibition was -9.53% (inactive). In addition, the max response in test [2] (setting [11]) is -83.5%; in [2] (setting [12]), -95.1%. For the same compound, the Potency result in test [8] and in [7] was “inactive” in each case. The Potency in [4] was 31.6 µM (active).

With `N=S(=O)(O)Cc1noc2ccccc12`, the compound was classed as inactive in test [1]. Besides, the activity change, negative = inhibition in test [2] was -0.718% (inactive). For the same compound, the results for the max response in [2] (setting [11]) and in test [2] (setting [12]) were 21.5% and 20%, respectively. The Potency entry in test [3] and in test [7] was “inactive” each time.

Regarding `NCCNS(=O)(=O)c1cccc2c(Cl)cccc12`, the call in [9], in test [10] and in test [1] was inactive. For the same compound, the activity change, negative = inhibition in [2] is -0.563% (inactive). For the same compound, the max response is -2.01% in test [2] (setting [11]) and -12.2% in test [2] (setting [12]). The Potency entry in test [3] is “inactive”. Also, the Potency was 7.08 µM (active) in [5], 8.91 µM (active) in test [6] and 12.6 µM (active) in [7].

As to `NC(=O)CC[C@H](N)C(=O)O`, in test [1], the result was inactive. The Potency result in test [8], in test [3], in test [5], in test [6] and in test [7] was “inactive” each time.

`CC[C@H](NC(=O)c1c(C)c(-c2ccccc2)nc2ccccc12)c1ccccc1`: the compound was called inactive in [9], in [10] and in test [1]. In addition, the Potency result in test [8], in [3] and in test [4] was “inactive” each time. The figures for the Potency in test [5] and in test [6] were 7.08 µM (active) and 11.2 µM (active), respectively.

In the case of `N[C@H]1CONC1=O`, in test [1], the result was inactive. For the same compound, the Potency result in [8], in test [3], in [5], in [6] and in [7] was “inactive” in each case.

Take `C[C@H](NC(=O)/C(C#N)=C/c1ccc(O)c(O)c1)c1ccccc1`: the compound was called inactive in [9], in test [10] and in test [1]. In addition, the Potency entry in test [8], in test [3] and in test [4] was “inactive” in each case. Besides, the Potency in test [5] was 7.08 µM (active); in [6] it was 11.2 µM (active); in test [7] it was 14.1 µM (active).

As to `[Li+]`, the compound was classed as inactive in test [9], in test [10] and in [1]. Besides, the Potency result in test [8], in test [3], in test [4], in test [5], in test [6] and in test [7] was “inactive” throughout.

Regarding `N#CC(C#N)=C(N)/C(C#N)=C/c1ccc(O)cc1`, the call in test [9], in test [10] and in test [1] was inactive. Also, the Potency result in test [8], in test [3] and in [4] was “inactive” each time.

`N[C@@H](Cc1ccc(F)cc1)C(=O)O`: the call in [1] was inactive. The Potency result in test [8], in test [3] and in [4] was “inactive” throughout. For the same compound, the values for the Potency in test [5], in [6] and in [7] were 12.6 µM (active), 14.1 µM (active) and 11.2 µM (active), respectively.

`C=CCN1CCc2c(cc(O)c(O)c2Cl)C(c2ccccc2)C1` (stereo not given): in [1], the compound was called inactive. The Potency result in test [8], in test [3] and in test [4] was “inactive” throughout. Besides, the Potency in test [5] was 5.01 µM (active); in test [6], 5.01 µM (active); in test [7], 7.94 µM (active).

In the case of `Cc1cccc(C2CN(C)CCc3c2cc(O)c(O)c3Cl)c1` (stereo not given), the outcome in test [1] was inactive. Further, the Potency entry in [8] and in test [3] was “inactive” in each case. The values for the Potency in test [5], in test [6] and in [7] were 7.94 µM (active), 8.91 µM (active) and 8.91 µM (active), respectively.
